Data as given in the supplement of paper PMC10338343.
± gives the standard deviation. The full ranking holds about 5,500 sequences; the median of “pre-steady-state target cleavage rate” is about 0.1, and the highest 2% start at about 0.64. Many of the other results were omitted from the sample, so the highest values are more common in it than they were.

Tested on: MIWI (PIWIL1) piRISC loaded with piRNA #2 (30 nt)
Test: pre-steady-state target cleavage rate (min^-1); MIWI and MILI are mouse PIWI proteins and EfPiwi is from a freshwater sponge; tags in brackets are library labels; higher = faster piRNA-guided slicing of the target
Settings: guide: piRNA #2 5'p-UUAGGUAACCCAGUAGAUCCAGAGGAAUUC; auxiliary factor: 500 nM mouse GTSF1
Summary of the method: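 Cleave-'n-Seq used a transcribed, DNA-blocked target RNA library at 0.1 nM and active affinity-purified piRISC with one synthetic guide at 1 nM, with or without 500 nM GTSF1 partner protein, in HEPES–potassium acetate buffer at 33 °C for 0–8 or 0–960 min. Uncleaved targets were sequenced and normalised to depth and to weakly complementary targets, and three trials were pooled with k3 capped at 0.0001 min^-1. The pre-steady-state cleavage rate was estimated by a burst-and-steady-state fit.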

Sequence | pre-steady-state target cleavage rate
CUUAAGCUCUGGAACUACUCGGUUACCUAA | 0.0422 ± 0.011
CUUAAGGUCAGGAUCUACUGGGUAACCUAA | 0.00869 ± 0.0069
GUAUACCUCUGGAUCUACUGGGUUACCUAA | 0.642 ± 0.23
CUUAUCCUCUCGAUCAACUGGGUUACCUAA | 0.508 ± 0.033
CAAUACCUCUCGAUCUACUGGGUUACCUAA | 0.625 ± 0.056
CUUUUCCUCUGGAUCUACUGGGUUACCAUAA | 0.422 ± 0.047
CUUUUCCUCUUGAUCUACUGGGUUACCUAA | 0.705 ± 0.039
GAAUUCCUCUGCAUCUACUGGGUUACCUAA | 0.421 ± 0.051
CUAUUCGUCUGGAUCUACUGGGUUACCAAA | 0.36 ± 0.064
CUAUUCCUCUCGAUCUUCUGGGUUACCUAA | 0.803 ± 0.07
CUUAAGGUCUGGAUCUACUGCGUUACCAAA | 0.109 ± 0.029
GAAUUCCUCGGAUCUACUGGGUUACCUAA | 0.432 ± 0.08
CUUUUCCUCUCGAUCUACUGGCUUACCUAA | 0.201 ± 0.016
GAAUUCCUCUGGCUCUACUGGGUUACCUAA | 0.586 ± 0.038
CAUUUCCUCUGGAACUACUGGGUUACCUAA | 0.612 ± 0.044
GAAUUCCUCUAGAUCUACUGGGUUACCUAA | 0.731 ± 0.05
CUUUUCCUCUGGAUCUUCUGGGAUACCUAA | 0.146 ± 0.022
GAAUUCCUCUGGAUCUACUGGGUUACAUAA | 0.64 ± 0.057
GAAUUCCUCCUGGAUCUACUGGGUUACCUAA | 0.445 ± 0.047
CAAUUCCUCUGGGUCUACUGGGUUACCUAA | 0.562 ± 0.037
CUUAAGGACUGGAUCUACUGGGUUAACUAA | 0.116 ± 0.042
GAAUUCCUCUGCAUCUACUGCGUUACCUAA | 0.591 ± 0.054
CAAUUCCACUGGAACUACUGGGUUACCUAA | 0.408 ± 0.042
GAAAUCCUCUGGAUCUACUGGGUUACGUAA | 0.532 ± 0.058
CUAUUCCUCUGGAUCUACUGCGUUACCUAA | 0.521 ± 0.065

Sequence | pre-steady-state target cleavage rate
GAUUUCCUCUCGAUCUACUGGGUUACCUAA | 0.66 ± 0.067
CUUAUCCUCUGGAUUACUGGGUUACCUAA | 0.481 ± 0.04
CUAUUCCUCUGGAUGUACUGGGUUACCUUA | 0.403 ± 0.043
CUUAAGGUCUGGUUCUAGUGGGUUACCUAA | 0.0776 ± 0.014
CAAUUCCUCUCGGAUCUACUGGGUUACCUAA | 0.506 ± 0.065
CAAUUCCUCUGGCUCUACUGGGUUACCUAA | 0.66 ± 0.04
GAAUUCCUCUGGUUCUACUGGGUUACCUAA | 0.678 ± 0.042
CUAUUCCACUGGAUCUACUGGGUUAGCUAA | 0.16 ± 0.04
CUUAUCCUCUGGAUCUUCUGGGUUACGUAA | 0.45 ± 0.055
CUUUUCCUCUGGAUCUACUGGGUUACAUAA | 0.738 ± 0.042
CUUAACCUCUGGAUCUACUCGGUUACCUUA | 0.052 ± 0.011
GAAUUCCUCUGCAACUACUGGGUUACCUAA | 0.413 ± 0.048
CUAUUCCUCAGGAUCUACUGCGUUACCUAA | 0.561 ± 0.069
CAAUUCCUCUCGAUCUACUCGGUUACCUAA | 0.22 ± 0.022
CUAUAUCCUCUGGAUCUACUGGGUUACCUAA | 0.352 ± 0.071
CUAUUCCUCUGGUUCUACUGGGUUACCUAA | 0.711 ± 0.043
GAAUUCCUCUCCUUCUACUGGGUUACCUAA | 0.781 ± 0.06
CAAUUCCUCUCGAUCAACUGGGUUACCUAA | 0.721 ± 0.053
CAAUUCCUCUGGUUCUACUGGGUUUCCUAA | 0.951 ± 0.36
CUAUUCCUCUGGAUCUACUGGGUUACGUUA | 0.401 ± 0.055
CUUAAGGUCUGGAUCUCCUGGGUUACCUAA | 0.0565 ± 0.013
GAAUUGCUCUGGAUCUACUGGCUUACCUAA | 0.0382 ± 0.014
GAAUUCCUCUGGAUCUACUGGGUUAGCCUAA | 0.299 ± 0.036
CUUAUCCUGACGAUCUACUGGGUUACCUAA | 0.0767 ± 0.014
CUUAAGGUGAGGAUCUACUGGGUUACCUAA | 0.0307 ± 0.01

Sequence | pre-steady-state target cleavage rate
GAAUUCCUCUGGAACUACUGGGUUACGUAA | 0.657 ± 0.04
GAAUUCCUGUGGAUCUACUGCGUUACCUAA | 0.362 ± 0.053
CUUAAGGUCUGGAUGUACUGGCUUACCUAA | 0.0442 ± 0.028
CUUAACCACUGGAACUACUGGGUUACCUAA | 0.292 ± 0.025
CUUAAGGACAGCAUCUACUGGGUUACCUAA | 0.00648 ± 0.0035
GAAUUCCUCUGGAACUAGUGGGUUACCUAA | 0.221 ± 0.027
CUAUUCCUCUGGAUACUACUGGGUUACCUAA | 0.422 ± 0.056
GAAAUCCUCUCGAUCUACUGGGUUACCUAA | 0.586 ± 0.054
CUUUUCCUCAGGAUCUACUGGGUUAGCUAA | 0.133 ± 0.041
CUAUUCCAUCUGGAUCUACUGGGUUACCUAA | 0.537 ± 0.053
GAAUUCCUCUGGAUCUACUGGAGUUACCUAA | 0.00576 ± 0.0035
CUAUUCCACUGGAUCUACUCGGUUACCUAA | 0.0817 ± 0.018
CUUAAGGUCUGGAUCUACAGGGUUACCUUA | 0.0564 ± 0.011
GAAUUCCUCUGGAUCUACUGGGUUACCUGAA | 0.735 ± 0.26
CUUAUCCUCUGGAUCUACUGGGUUACCUAA [g2:g26:cont:t1A] | 0.414 ± 0.063
CAUUUCCUCUGGAUCUACUGGGUUACCUAA | 0.541 ± 0.059
CUUAACCUCUGGAUCUAGUGGGUUACCAAA | 0.0597 ± 0.0073
CUAUACCUCUGCAUCUACUGGGUUACCUAA | 0.439 ± 0.042
CAAUUCCUCUGGAUCUACUGGGUUACCUGA | 0.328 ± 0.086
GAAUUCCUCUGGAUCUACUGGCAUACCUAA | 0.00471 ± 0.003
CUUUUCCUCUGGAUCUACUGCCUUACCUAA | 0.0739 ± 0.012
CUAUUCCUCUGGUUCUACUGGGUUACCUUA | 0.371 ± 0.057
CUUAUCCUCUGGUUCUACUGCGUUACCUAA | 0.455 ± 0.04
